According to PubChem BioAssay AID1159580 (chemical genetic matrix, 2015):
About 2,000 (36%) of roughly 5,500 compounds were called active. Roughly 18% stayed inconclusive and do not appear here. Rule as the data show it: active = normalized growth mostly below about 0.91 (no sharp cut-off); inconclusive = no clear call, values can overlap the other calls; inactive = mostly above about 0.92. The list shows a part of the results.

Test: chemical genetic growth profiling, strain panel (AID 1159580);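 also: tested at 20 µM; growth read once vehicle control cultures reached saturation at 30 °C; 1 = growth at the plate median or of vehicle wells; lower values mean less growth of the strain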
Settings: growth OD

Measured: normalized growth

c1ccc2[nH]c(-c3cscn3)nc2c1
inactive: S. cerevisiae deletion strains, locus YKL068W, stronger effect = lower value 1 | S. cerevisiae deletion strains, locus YKL085W, strain MDH1 (second series), stronger effect = lower value 0.996 | S. cerevisiae deletion strains, locus YKL085W, strain MDH1, stronger effect = lower value 0.996 | S. cerevisiae deletion strains, locus YKL160W, strain elf1, stronger effect = lower value 1.01 | S. cerevisiae deletion strains, locus YKL190W, strain CNB1, stronger effect = lower value 0.993 | S. cerevisiae deletion strains, locus YKR001C, strain vps1, stronger effect = lower value 0.976 | S. cerevisiae deletion strains, locus YKR026C, strain gcn3, stronger effect = lower value 1.02 | S. cerevisiae deletion strains, locus YKR091W, strain srl3, stronger effect = lower value 1.01 | S. cerevisiae deletion strains, locus YLL001W, strain dnm1, stronger effect = lower value 1 | S. cerevisiae deletion strains, locus YLL026W, stronger effect = lower value 1.01 | S. cerevisiae deletion strains, locus YLL041C, strain sdh2, stronger effect = lower value 1.02 | S. cerevisiae deletion strains, locus YLR027C, strain aat2, stronger effect = lower value 1.01 | S. cerevisiae deletion strains, locus YLR039C, strain RIC1, stronger effect = lower value 0.963 | S. cerevisiae deletion strains, locus YLR058C, strain SHM2, stronger effect = lower value 0.997 | S. cerevisiae deletion strains, locus YLR102C, strain apc9, stronger effect = lower value 1.01 | S. cerevisiae deletion strains, locus YLR113W, strain HOG1, stronger effect = lower value 0.985 | S. cerevisiae deletion strains, locus YLR221C, strain rsa3, stronger effect = lower value 0.97 | S. cerevisiae deletion strains, locus YLR258W, strain gsy2, stronger effect = lower value 0.968 | S. cerevisiae deletion strains, locus YLR262C, strain YPT6 (second series), stronger effect = lower value 0.95 | S. cerevisiae deletion strains, locus YLR262C, strain YPT6, stronger effect = lower value 0.968 | S. cerevisiae deletion strains, locus YLR268W, strain sec22, stronger effect = lower value 0.945 | S. cerevisiae deletion strains, locus YLR320W, strain mms22, stronger effect = lower value 0.899 | S. cerevisiae deletion strains, locus YLR330W, strain CHS5, stronger effect = lower value 0.995 | S. cerevisiae deletion strains, locus YLR342W, strain FKS1 (second series), stronger effect = lower value 1.01 | S. cerevisiae deletion strains, locus YLR342W, strain FKS1, stronger effect = lower value 1 | S. cerevisiae deletion strains, locus YLR357W, strain rsc2, stronger effect = lower value 0.984 | S. cerevisiae deletion strains, locus YLR370C, strain arc18, stronger effect = lower value 0.975 | S. cerevisiae deletion strains, locus YLR371W, strain rom2, stronger effect = lower value 1.02 | S. cerevisiae deletion strains, locus YLR384C, strain iki3, stronger effect = lower value 1.01 | S. cerevisiae deletion strains, locus YLR418C, strain cdc73, stronger effect = lower value 0.979 | S. cerevisiae deletion strains, locus YML016C, strain PPZ1, stronger effect = lower value 0.997 | S. cerevisiae deletion strains, locus YML032C, strain rad52, stronger effect = lower value 0.979 | S. cerevisiae deletion strains, locus YML120C, strain ndi1, stronger effect = lower value 1 | S. cerevisiae deletion strains, locus YMR058W, strain fet3, stronger effect = lower value 0.993 | S. cerevisiae deletion strains, locus YMR078C, strain ctf18, stronger effect = lower value 1 | S. cerevisiae deletion strains, locus YMR125W, strain sto1, stronger effect = lower value 1.04 | S. cerevisiae deletion strains, locus YMR129W, stronger effect = lower value 1.01 | S. cerevisiae deletion strains, locus YMR205C, strain PFK2, stronger effect = lower value 0.982 | S. cerevisiae deletion strains, locus YMR223W, strain ubp8, stronger effect = lower value 1.02 | S. cerevisiae deletion strains, locus YMR231W, strain pep5, stronger effect = lower value 1.02 | S. cerevisiae deletion strains, locus YMR263W, strain SAP30, stronger effect = lower value 0.973 | S. cerevisiae deletion strains, locus YMR307W, strain GAS1, stronger effect = lower value 0.928 | S. cerevisiae deletion strains, locus YNL067W, strain RPL9B, stronger effect = lower value 0.961 | S. cerevisiae deletion strains, locus YNL071W, strain lat1, stronger effect = lower value 0.954 | S. cerevisiae deletion strains, locus YNL128W, strain TEP1, stronger effect = lower value 1.01 | S. cerevisiae deletion strains, locus YNL183C, strain NPR1, stronger effect = lower value 0.927 | S. cerevisiae deletion strains, locus YNL209W, strain ssb2, stronger effect = lower value 0.984 | S. cerevisiae deletion strains, locus YNL233W, strain BNI4, stronger effect = lower value 0.958 | S. cerevisiae deletion strains, locus YNL248C, strain rpa49, stronger effect = lower value 1.01 | S. cerevisiae deletion strains, locus YNL250W, strain rad50, stronger effect = lower value 1.04 | S. cerevisiae deletion strains, locus YNL271C, strain bni1, stronger effect = lower value 1 | S. cerevisiae deletion strains, locus YNL298W, strain CLA4, stronger effect = lower value 1.01 | S. cerevisiae deletion strains, locus YNL307C, strain MCK1, stronger effect = lower value 1 | S. cerevisiae deletion strains, locus YNL322C, strain KRE1 (second series), stronger effect = lower value 0.991 | S. cerevisiae deletion strains, locus YNL322C, strain KRE1, stronger effect = lower value 0.987 | S. cerevisiae deletion strains, locus YNR049C, strain mso1, stronger effect = lower value 1.01 | S. cerevisiae deletion strains, locus YNR052C, strain pop2, stronger effect = lower value 0.983 | S. cerevisiae deletion strains, locus YOL012C, strain htz1 2.38 | S. cerevisiae deletion strains, locus YOL147C, strain pex11, stronger effect = lower value 1.01 | S. cerevisiae deletion strains, locus YOR001W, strain rrp6, stronger effect = lower value 1 | S. cerevisiae deletion strains, locus YOR061W, strain CKA2, stronger effect = lower value 0.996 | S. cerevisiae deletion strains, locus YOR069W, strain VPS5, stronger effect = lower value 1 | S. cerevisiae deletion strains, locus YOR070C, strain gyp1, stronger effect = lower value 0.991 | S. cerevisiae deletion strains, locus YOR080W, strain dia2, stronger effect = lower value 1.01 | S. cerevisiae deletion strains, locus YOR083W, strain WHI5, stronger effect = lower value 0.977 | S. cerevisiae deletion strains, locus YOR106W, strain vam3, stronger effect = lower value 1.03 | S. cerevisiae deletion strains, locus YOR136W, strain idh2, stronger effect = lower value 0.995 | S. cerevisiae deletion strains, locus YOR144C, strain elg1, stronger effect = lower value 1.02 | S. cerevisiae deletion strains, locus YOR184W, strain ser1, stronger effect = lower value 0.932 | S. cerevisiae deletion strains, locus YOR231W, strain MKK1, stronger effect = lower value 1 | S. cerevisiae deletion strains, locus YOR265W, strain rbl2, stronger effect = lower value 0.997 | S. cerevisiae deletion strains, locus YOR270C, strain vph1, stronger effect = lower value 0.961 | S. cerevisiae deletion strains, locus YOR290C, strain snf2, stronger effect = lower value 0.944 | S. cerevisiae deletion strains, locus YOR316C, strain cot1, stronger effect = lower value 0.998 | S. cerevisiae deletion strains, locus YPL051W, strain arl3, stronger effect = lower value 0.991 | S. cerevisiae deletion strains, locus YPL078C, strain atp4, stronger effect = lower value 0.995 | S. cerevisiae deletion strains, locus YPL106C, strain sse1, stronger effect = lower value 1.08 | S. cerevisiae deletion strains, locus YPL240C, strain hsp82, stronger effect = lower value 0.997 | S. cerevisiae deletion strains, locus YPL256C, strain CLN2, stronger effect = lower value 0.957 | S. cerevisiae deletion strains, locus YPR119W, strain clb2, stronger effect = lower value 1.01 | S. cerevisiae deletion strains, locus YPR141C, strain kar3, stronger effect = lower value 1.01 | S. cerevisiae deletion strains, locus YPR163C, strain tif3, stronger effect = lower value 1 | S. cerevisiae deletion strains, locus YPR167C, strain met16, stronger effect = lower value 1 | S. cerevisiae deletion strains, strain wtn01, stronger effect = lower value 0.977 | S. cerevisiae strains, strain wild type, stronger effect = lower value 0.995
active: S. cerevisiae deletion strains, locus YML124C, strain tub3, stronger effect = lower value 0.636 | S. cerevisiae deletion strains, locus YNL153C, strain GIM3, stronger effect = lower value 0.0845 | S. cerevisiae deletion strains, locus YPL241C, strain CIN2, stronger effect = lower value 0.0871
